# This excerpt belongs to a sample that is enriched for hits.
# AMA1-RON2 inh – inhibitors of Plasmodium falciparum AMA1-RON2 interaction; AlphaScreen AMA1-biotinylated RON2 peptide binding; Potency, µM (series often up to 58.2 µM), inactives show at the top dose activity change, negative = inhibition, usual class: inhibitors; 360,000 compounds, 0.2% hits; AID 720542;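 note: potency is the fitted concentration of half-maximal effect; 0% = vehicle wells and -100% = peptide control; nearly all actives have a fitted effect of over 45% in size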
#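 AMA1 (3D7) with his tag at 25 nM final met compounds first, then biotinylated RON2 peptide at 25 nM; detection used donor plus acceptor beads, 10 µg/mL apiece, read by AlphaScreen after 30 min at room temperature.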
# AmpC inh no detg – blocks E. coli AmpC beta-lactamase in detergent-free assay | Potency, µM (titrated, usually from 57.1 µM), inactives show at the top dose activity change, negative = inhibition, hits mostly inhibitors | P00811 | 330,000 compounds, 0.52% hits | AmpC nitrocefin hydrolysis, absorbance 480 nm, 0.0001% Triton;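 note: potency is the fitted concentration of half-maximal effect; plate controls were no compound for no effect and no enzyme for full effect; nearly all actives have a fitted effect of over 20% in size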
# Target sequence (P00811 whole entry, looked up): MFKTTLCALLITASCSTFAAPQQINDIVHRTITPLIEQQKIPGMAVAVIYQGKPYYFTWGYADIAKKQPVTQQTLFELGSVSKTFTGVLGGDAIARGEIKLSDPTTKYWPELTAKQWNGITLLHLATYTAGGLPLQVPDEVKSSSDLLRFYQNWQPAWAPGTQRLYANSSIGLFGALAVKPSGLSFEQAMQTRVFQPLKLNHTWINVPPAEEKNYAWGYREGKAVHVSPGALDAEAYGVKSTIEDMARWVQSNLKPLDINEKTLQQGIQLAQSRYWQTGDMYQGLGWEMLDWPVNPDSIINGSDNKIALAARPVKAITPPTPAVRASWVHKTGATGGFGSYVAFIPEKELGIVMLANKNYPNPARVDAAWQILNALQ
#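 AmpC (5.3 nM in the dispensed reagent) in 20 mM phosphate pH 7.0 with 0.01% (detergent screen) or 0.0001% Triton X-100 was preincubated with compounds for 15 min at room temperature. Nitrocefin was then added from an 800 uM solution, and hydrolysis was followed at 480 nm.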
# AmpC detergent – inhibitors of E. coli AmpC beta-lactamase with detergent; P00811; AmpC hydrolysis of nitrocefin, absorbance 480 nm, 0.01% Triton; Potency, µM (titrated, usually from 114 µM), without a hit: top-dose activity change, negative = inhibition, actives largely listed as inhibitors; 370,000 compounds, 0.041% hits;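 note: potency is the fitted concentration of half-maximal effect; 0% = no-compound wells and -100% = no-enzyme wells; nearly all actives have a fitted effect of over 25% in size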
#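 AmpC (5.3 nM in the dispensed reagent) in 20 mM phosphate pH 7.0 with 0.01% (detergent screen) or 0.0001% Triton X-100 was preincubated with compounds for 15 min at room temperature. Nitrocefin was then added from an 800 uM solution, and hydrolysis was followed at 480 nm.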
# SARS PLpro yeast – SARS-CoV PLP inhibition in yeast | 330,000 compounds, 0.19% hits | AID 485353 | Potency, µM (top dose mostly 32.9 µM), without a hit: at the highest dose activity, positive = growth rescue, most hits filed as activators | S. cerevisiae expressing SARS-CoV PLpro, growth rescue; calls by dose curve; note: potency is the fitted concentration of half-maximal effect; 0% is about no effect; nearly all actives have a fitted effect of over 55% in size
# Cycloheximide cs – affects cycloheximide protein synthesis inhibition readout, counter-screen | cell reporter, cycloheximide protein synthesis inhibition counterscreen | max response, % | 300,000 compounds, 12% hits | AID 2314; in the data active = max response mostly above about 13%, no sharp cut-off; inactive = mostly below about 14%; note: read at 38.3 µM for the half of the compounds with a filed dose; 0% is about no effect
# Shiga inhibitor – blocks Shiga toxin action in Vero cells; inhibition, % at 38.7 µM; Vero cells, Shiga toxin protein synthesis inhibition reporter; 290,000 compounds, 9.2% hits; in the data active = inhibition mostly above about 28%, no sharp cut-off; inactive = mostly below about 43%; note: 0% is about no effect
# * hit, by the source's call; ? = inconclusive; nt = not tested or not shown; + = active, no number; [ ] = another dose, or the depositor's remark. Unless noted, calls come from the whole dose curve; as a rule, active = well fitted curve in the direction sought with a large enough effect; inconclusive = small, poorly fitted or top-dose-only effect, or another doubt; inactive = no such curve, though single readings can be large; an effect the other way counts as inactive or inconclusive.
SMILES,AMA1-RON2 inh,AmpC inh no detg,AmpC detergent,SARS PLpro yeast,Cycloheximide cs,Shiga inhibitor
CCCCC(=O)N/N=C/c1sccc1C,-11%,-9%,-7%,0%,9,-13
CCOc1cc(S(=O)(=O)NCc2ccc(OC)cc2)c(OCC)cc1-n1cnnn1,1%,9%,?,-13%,-1,-4
N#Cc1ccc(C(=O)NC2=NCCS2)cc1,5%,-10%,-6%,-2%,34*,104*
CC(=O)c1ccc(NC(=O)C2CCCO2)cc1 (stereo not given),5%,-15%,1%,4%,38*,nt
Cc1cccc(Nc2nc(C)nc3c2oc2ccccc23)c1,-17%,45%,7%,-12%,19*,42
O=C(CC1Nc2ccccc2NC1=O)NCc1cccnc1 (stereo not given),23%,-14%,-4%,10%,-1,8
O=C(CCc1nnc(CCc2ccccc2)o1)N1CCCC1c1nccs1 (stereo not given),-11%,0%,6%,-1%,16*,25
C=CCn1c(-c2ccco2)n[nH]c1=S,12%,-2%,-3%,-4%,-2,-11
N#C/C(=C/c1ccc(O)c(O)c1)c1nc2ccccc2[nH]1,10%,-51%,2%,-1%,26*,77*
O=C(COc1ccc(Br)cc1Cl)NC1CCCCC1,0%,1%,-13%,1%,36*,+
Cc1ccc(-c2nc(-c3ccncc3)no2)cc1Cl,2%,-12%,2%,1%,28*,61*
CCn1c(=O)cc(OCC(=O)Nc2nc(C)cs2)c2ccccc21,-5%,50µM*,-18%,-2%,-1,-1
CCOc1cc(/C=C2/C(=N)N3C=CSC3=NC2=O)ccc1OCCCOc1ccccc1C,120%,-33%,?,-10%,38*,16
Cc1ccc(CC(=O)N2CCN(c3ccc([N+](=O)[O-])cc3)CC2)cc1,-3%,-11%,-2%,-1%,3,-4
CCNC(=O)C1CC(=O)N(c2ccc(OCC)cc2)C1 (stereo not given),-2%,-8%,?,-1%,-1,28
CSc1ccc(S(=O)(=O)Nc2ccc(OCC(=O)N3CCOCC3)cc2)cc1,21%,-27%,-3%,1%,-3,-12
N#C/C(=C\c1c(N2CCCCC2)nc2ccccn2c1=O)C(=O)NCc1ccco1,11%,0%,-21%,-5%,6,4
N/C(=N\OC(=O)C1CCCCC1)c1ccc(Br)cc1,-1%,-29%,-8%,-4%,23*,51*
COc1ccc(CCNc2oc(COc3ccccc3F)nc2C#N)cc1,-24%,-29%,1%,-22%,15*,30
N/C(=N\OC(=O)CCCOc1ccccc1)c1ccc(Br)cc1,18%,-23%,?,2%,1,-11
CN1/C(=C\C=C2C(=O)NC(=S)NC2=O)C(C)(C)c2ccccc21,2%,-22%,-3%,1%,-1,-13
O=C(Oc1ccc(C(=S)N2CCOCC2)cc1)c1ccccc1,0%,9%,-4%,-3%,15,-2
COc1ccc2cc(-c3[nH]ncc3CN3CCCN(c4ccccc4)CC3)ccc2c1,?,20%,-5%,-1%,16*,17
COc1ccc([C@@H]2[C@@H]3C(=O)N(C(C)(C)C)C(=O)[C@@H]3[C@]3(Cc4ccccc4)C(=O)N(c4ccc(OC)cc4)C(=O)N23)cc1,0%,79%,?,7%,nt,nt
O=C(CSc1cccc[n+]1[O-])Nc1cc([N+](=O)[O-])ccc1Cl,1%,-2%,3%,-2%,-3,-7
SMILES,AMA1-RON2 inh,AmpC inh no detg,AmpC detergent,SARS PLpro yeast,Cycloheximide cs,Shiga inhibitor
O=C(OCc1nnc(-c2ccccc2Br)o1)c1ccco1,42%,-49%,nt,1%,nt,nt
COC(=O)C1CCCCN1C(=O)c1ccc2oc(Cc3ccccc3)nc2c1 (stereo not given),0%,95%,-13%,-2%,67*,83*
Cn1nc([N+](=O)[O-])nc1S(C)(=O)=O,-10%,-16%,-1%,-5%,31*,31
Cc1nc(NC(=O)C2CC2)sc1C(=O)Nc1ccccc1Cl,24%,-28%,-15%,-5%,33*,19
Cc1cc(C(=O)CSc2nnc(-c3ccco3)o2)c(C)n1Cc1ccco1,-18%,-6%,?,-4%,31*,96*
COCc1nnc(NC(=O)c2sc3ccccc3c2Cl)s1,4%,-26%,-5%,-12%,44*,91*
Cc1cccc(N(C(=O)c2snc(C(N)=O)c2N)C(C(=O)NC2CCCC2)c2ccc(C)o2)c1 (stereo not given),3%,6%,6%,0%,6,34
O=C(Nc1ccc2nsnc2c1)N1CCCCCC1,5%,-22%,-5%,12%,43*,109
CCOc1ccc(OCC(=O)OC(C)C(=O)Nc2ccc(Cl)cn2)cc1 (stereo not given),0%,-18%,0%,1%,nt,nt
Cc1ccc(/C=C2/SC(=S)N(CCC(=O)N3CCN(C)CC3)C2=O)cc1,1%,27%,-2%,0%,-3,8
Cc1ccnc(NC(c2ccccc2O)c2oc(CO)cc(=O)c2O)c1 (stereo not given),-3%,-14%,1%,?,-3,16
Cc1oc(-c2cccc(Br)c2)nc1CN1CCC(C(=O)NCCc2ccc(Cl)cc2)CC1,nt,nt,-4%,nt,nt,nt
CC(=O)Nc1ccc(NC(=O)Nc2ccc(C)c(C)c2)cc1,-3%,-9%,6%,1%,2,22
Cc1nonc1C(=O)N/N=C/c1ccc([N+](=O)[O-])o1,19%,-19%[11.4 µM],?,-1%,46*,88*
O=S(=O)(NCc1ccncc1)c1ccccc1,-24%,-22%,-22%,2%,-2,2
CNCc1ccccc1Sc1cc(O)ccc1O,11µM*,-33%,?,-39%,-3,-7
Cc1ccc(OCCOC(=O)Nc2ccccc2)cc1,-15%[2.32 µM],-26%,-13%,-2%,12,24
C=CCCC(=O)N1CCC(n2nccc2NC(=O)c2ccc(OC)cc2)CC1,-3%,-5%,1%,22%,37*,33

# Assay outcomes: PubChem BioAssay, National Center for Advancing Translational Sciences (NCATS)
